Methyltransferases = Primary Screen for Target Class Profiling of Small Molecule Inhibitors of Methyltransferases; calls only at 40 µM; AID 1745853, 2022; purified enzyme, MTase-Glo SAH luminescence; stronger effect = lower value; hit rate 3.9% among 25,000; call rule not given here
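Each enzyme was assayed with SAM and its substrate. SAH formation detected by MTase-Glo luminescence; single-point 40 uM screen[…].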
Calls only; n = inactive; + = active, no number; ! = repeats disagree. Shown is part of a subset that was picked to be rich in hits.

SMILES | Methyltransferases
COCc1ncc(C)n1C1CCCN(C(=O)CCCc2ccccc2)C1 (stereo not drawn) | n
CN1CCN(C(=O)c2ccc3cc(CCNc4ncnc5ccc(C#N)cc45)ccc3c2)CC1 | +
CCOC(=O)CNC(=O)N1Cc2c(sc3c2CCCC3)-n2cccc2C1c1cccc(C)c1 (stereo not drawn) | n
C=C(C)C1Cc2cc(C(=O)OC3OC(CO)C(O)C(O)C3O)ccc2O1 (stereo not drawn) | +
CC(=O)N1CCN(C(=O)c2ccc3oc(-c4ccccn4)nc3c2)CC1 | n
CCOCCCNc1nc2c(S(=O)(=O)c3ccccc3)nnn2c2ccccc12 | n
COc1cccc(NS(=O)(=O)c2cc3c(cc2Cl)n(C)c(=O)n3C)c1 | n
O=C(CCc1nnc2n(Cc3ccc(F)cc3)c(=O)c3ccccc3n12)NCCN1CCOCC1 | n
CC(C)=C1C[C@@]2(C)C(=CC1=O)CC[C@@H](O)[C@@H]2C | n
CN(CC[C@H]1CN(C(=O)Cc2cccs2)CC[C@H]1CC(=O)O)c1ccccc1 | n
Cc1cc2c(cc3n2CC(C)(C(=O)NC2CCCCCC2)N(c2cccc(Cl)c2)C3=O)o1 (stereo not drawn) | n
CCc1cccc(NC(=O)c2cc3n(n2)CC(C)(C(=O)NC2CCCCCC2)N(C)C3=O)c1 (stereo not drawn) | n
CCC(C(=O)NCc1ccc2c(c1)OCO2)n1ccc2cc(S(=O)(=O)N3CCCCC3)ccc21 (stereo not drawn) | n
Cc1ccccc1NC(=O)Cn1nc2n(CC(C)C)c(=O)c3ccc(C(=O)NC(C)C)cc3n2c1=O | n
CS(=O)(=O)NC1CCN(c2cc(C3CC(N)C3)nc(N)n2)CC1 (stereo not drawn) | n
CN(C)c1cc(N2CCCC(NS(C)(=O)=O)C2)ncn1 (stereo not drawn) | n
Cc1cc2[nH]c(=O)[nH]c2cc1S(=O)(=O)N1CCN(C2CCCCC2)CC1 | n
O=C(Cc1cc2c(cc1Cl)OCCO2)N[C@@H]1COCC[C@@H]1OCC1CC1 | n
CCN1C(=O)c2cc(C(=O)NCc3ccccc3Br)nn2CC1(C)C(=O)NC1CCCC1 (stereo not drawn) | n
CCCn1c(=O)c2cc(F)ccc2n2c(SCc3ccc(C)cc3)nnc12 | n
CCCCCc1ccc(/C=C/C(=O)Nc2cc(Cl)ccc2C(=O)O)cc1 | +
O=C(C1CCC1)N1CCC[C@H]1c1nc(-c2ccc(F)cc2)n[nH]1 | n
COc1ccc(N2C(=O)c3cc(-c4cccs4)nn3CC2(C)C(=O)NC2CCCCC2)cc1 (stereo not drawn) | n
NCc1ccc(Oc2ncnc3ccccc23)cc1 | n
Cc1cc(Cl)ccc1NC1CN(C(=O)OC(C)(C)C)C1 | n
SMILES | Methyltransferases
Cc1nn(CC(=O)N2CCCCCC2)c(=O)c2nc(C(C)C)sc12 | n
Cc1nc(CCNc2cc(C3CC(O)C3)nc(N)n2)nc2c1CCC2 (stereo not drawn) | n
O=C(NCC1CCCO1)c1cc(-c2ccccc2F)cc2c1OCCN2Cc1cccnc1 (stereo not drawn) | n
Cc1cc(C)cc(-c2cnc3cc(Cl)c(-c4cccc(O)c4)cc3c2OCCCN)c1 | +
COc1cc(C(=O)O)ccc1OC1OC(CO)C(O)C(O)C1O (stereo not drawn) | n
Cc1ccc(-c2nnn3c2nc(NCCc2c[nH]c4ccccc24)c2ccccc23)cc1 | n
Cn1c(=O)c2ccc(C(=O)NC3CCCCC3)cc2n2c(=O)n(Cc3ccc(F)cc3Cl)nc12 | n
CCN1CCN(C(=O)C2CCCN(Cc3ccncc3)CCC(=O)NCC2)CC1 (stereo not drawn) | n
NC(=O)c1cccc2cn(-c3ccc(C4CCCNC4)cc3)nc12 (stereo not drawn) | +
O=C(NCC1CC1)c1nc2c(o1)CCN(CCCc1ccccc1)CC2 | n
CN(C)S(=O)(=O)N1CC(CNC(=O)C2CC2)C2(CCCCC2)C1 (stereo not drawn) | n
CCN1CCN(Cc2cc3ccc(C)cc3nc2-c2ccc(OC)c(OC)c2)CC1 | n
C=CC(C)(O)CC/C=C(\C)COC1O[C@H](CO)[C@@H](O)[C@H](O)[C@H]1O (stereo partly drawn) | +
C=C(C)C(=O)OC1C(OC(C)=O)/C(C=O)=C\CC/C(CO)=C/C2OC(=O)C(=C)C21 (stereo not drawn) | n
CN1CCc2cc(Cl)c(O)cc2[C@@H](c2ccccc2)C1 | n
CC(=O)O[C@H](C[C@@H](C)[C@H]1C(=O)[C@H](O)[C@@]2(C)[C@@H]3CCC4C(C)(C)[C@@H](O[C@@H]5OC[C@H](O)[C@H](O)[C@H]5O)CC[C@@]45C[C@@]35CC[C@]12C)[C@@H]1OC1(C)C (stereo partly drawn) | n
CCOCCCNC(=O)C1(C)Cn2c(ccc2-c2ccco2)C(=O)N1c1ccc(OC)c(OC)c1 (stereo not drawn) | n
COc1ccc(Cn2c(=O)c3ccccc3n3c(-c4cccc(Cl)c4)nnc23)cc1 | n
Cn1cc(C(=O)OCC2CCN(CCNS(C)(=O)=O)CC2)c2ccccc21 | n
O=C(OCC(O)CO[C@@H]1O[C@H](C(=O)O)[C@@H](O)[C@H](O)[C@H]1O)c1ccccc1 (stereo partly drawn) | n
C=C1CC[C@@H](O)[C@]2(C)C[C@H]3OC(=O)C(=C)[C@H]3CC12 (stereo partly drawn) | n
COc1ccccc1NC(=O)CSc1nnc2n(C)c(=O)c3ccc(C(=O)NC4CCCC4)cc3n12 | n
O=C(O)c1ccccc1Nc1cccc(OCc2ccc3ccccc3n2)c1 | n
O=C1c2cc(N3CCOCC3)nc(-c3cccc(CO)c3)c2CN1c1ccccc1 | n
O=[N+]([O-])c1cc(S(=O)(=O)Nc2ccc(O)c3ccccc23)ccc1Cl | +
SMILES | Methyltransferases
COc1ccc(N2CCN(C(=O)c3cccc(Nc4nc5ccccc5n5nnnc45)c3)CC2)cc1 | n
Oc1ccc(CC2NCCc3cc(O)c(O)cc32)cc1 (stereo not drawn) | n
NC(=O)c1ccccc1Nc1ccnc(Nc2cccc(O)c2)n1 | +
O=C(NCCCc1ccccc1)c1ccc2c(=O)nc3c(-c4ccccc4)n[nH]n3c2c1 | n
CCCN1C(=O)c2c(C(=O)Nc3cccc(Cl)c3C)ncn2CC1(C)C(=O)NCc1ccc(C)cc1 (stereo not drawn) | n
C/C=C/c1cc(OC)c2c(c1)[C@@H](C)[C@@H](c1ccc(O)c(OC)c1)O2 | +
Cc1ccc(C(=O)Cn2nc3n(CC(C)C)c(=O)c4ccc(C(=O)NC5CCCC5)cc4n3c2=O)cc1 | n
O=C(/C=C/c1ccccc1)OC[C@]12O[C@H]1[C@@H](O)[C@@H]1C=CO[C@@H](O[C@@H]3O[C@H](CO)[C@@H](O)[C@H](O)[C@H]3O)[C@@H]12 | +
Cc1ccc(C)c(S(=O)(=O)c2nnn3c2nc(NCCc2c[nH]c4ccccc24)c2ccccc23)c1 | n
CCOc1ccc(CN2C(=O)c3cc4occc4n3CC2(C)C(=O)NC2CCCCC2C)cc1 (stereo not drawn) | n
COc1cccc(CN2CCCC3(CCN(C(=O)c4cnc(C)cn4)C3)C2)c1 (stereo not drawn) | n
